We go through 40 compounds from PubChem BioAssay AID1347075 (National Center for Advancing Translational Sciences (NCATS), 2019).

Screen size: about 400,000 compounds; about 5,500 (1.4%) were called active. About 9% were inconclusive and are not listed. Many of the other results were omitted from the sample, so actives are more common in it than they were. A number with no mark means an inactive call. The call rests on the fitted dose curve; in most records, active means well fitted cell-killing curve with a large enough effect; inconclusive means small, poorly fitted or top-dose-only effect, or effect the other way; inactive means flat fitted curve, though single readings scatter.
On the % scale 0 is the no-effect control and ±100 the full control effect; potency means the concentration at half of the fitted maximal effect.

This experiment can be described thus: qHTS assay for MDR1-selective chemotherapeutics: Primary screen using the parental adenocarcinoma cell KB-3-1. Further: nearly all actives have a fitted effect of over 60% in size. To be noted: KB-3-1 viability, CellTiter-Glo ATP luminescence, 72 h; series mostly up to 46.1 µM; activity change, negative = cytotoxic: at the top concentration. An excerpt: A prime difficulty in effectively treating cancer is the development of cellular resistance to multiple structurally unrelated anticancer drugs, a phenomenon known as multidrug resistance (MDR). […] Numerous strategies to overcome P-gp-mediated MDR have been explored, including the design of drugs that evade recognition and efflux, and development of inhibitors to block efflux and restore drug accumulation. […] An alternative approach is to exploit resistance by identifying drugs that target MDR cells over the non-resistant parental cells from which they were selected. […] The development of MDR1-selective agents represents a new strategy for resolving multidrug resistance, as it remains a long-standing clinical challenge for cancer chemotherapy.
Our goal is to identify compounds that selectively kill P-gp-expressing MDR cells. We will identify MDR1-selective compounds by comparing toxicity of compounds in the screening library against parental, drug-naive (KB-3-1) adenocarcinoma cells as well as their drug-selected MDR sub-line (KB-V1). The differential toxicity of compounds against these two cell lines will be used to identify MDR1-selective compounds, whose cytotoxicity is potentiated, rather than diminished, by P-gp expression. This assay will be utilized to conduct a quantitative high-throughput screen (qHTS) in collaboration with the NIH Chemical Genomics Center to identify selective agents, and probe hits arising from the screen will be validated using secondary assays and characterized through a well-established follow-up research program. This screen was run against the entire NCGC library collection of about 400,000 compounds.
NIH Molecular Libraries Probe Production Network [MLPCN]
NIH Chemical Genomics Center [NCGC]
PI: Michael Gottesman PhD, National Cancer Institute, NIH
Briefly, 5 microL of media containing either KB-3-1 cells (columns 1-2, 4-48) are dispensed into Greiner white, treated solid-bottom 1536-well assay plates (media-only control is added to column 3). Compounds are then transferred via Kalypsys pin tool equipped with 1536-pin array (10 nL slotted pins, V&P Scientific, San Diego, CA). Following addition of compound, the plates are incubated at 37 degrees C for 72 hours. CellTiter-Glo (2.5 µL/well) is then added, and the plates are read in a ViewLux reader (Perkin-Elmer, clear luminescence filter, 1 second exposure, 1x binning) following a 10 minute incubation. All cells are dispensed in DMEM phenol-red free media containing 10% FBS.
Library plates were screened starting from the lowest and proceeding to the highest concentration. Vehicle-only plates, with DMSO being pin-transferred to columns 5-48, will be inserted uniformly at the beginning and the end of each library in order to monitor and record any shifts in the background, which can be affected by reagent dispensers or loss in enzyme activity over time. Screening data will be corrected, normalized, and concentration-effect relationships will be derived by using publicly-available NCGC, NCATS curve fitting algorithms (http://ncgc.nih.gov/pub/openhts).
(In general: Quantitative high-throughput screening tests each substance at several concentrations.)
As for `C[C@]12CC[C@H](O)C[C@H]1CC[C@@H]1C2CC[C@]2(C)[C@@H](C3=CC(=O)OC3)[C@@H](O)C[C@]12O` (stereo not given in full), the Potency was 2.31 µM (active).

As to `O=C(NC1CCCCC1)N1Cc2cc(N3CCCCC3)ccc2-n2nncc2C1`, the “activity change, negative = cytotoxic” value was 0.03%.

Turning to `CCOC(=O)[C@]12Cc3cc(OC)ccc3[C@H]1N(C(C)C)C(=O)c1ccccc12`, the Potency is 6.51 µM (active).

As for `ClCCN(CCCl)c1ccc(C=Nc2ccc(/C=C/c3ccnc4ccccc34)cc2)cc1`, the “activity change, negative = cytotoxic” value was -0.0871%.

With `O=C(NCC1=C(c2ccc3ccccc3c2)C[C@@H]2CC[C@H]1N2Cc1ccco1)c1cccs1`, the “activity change, negative = cytotoxic” value is -17%.

Regarding `S=C(NCCc1ccccc1)N1Cc2cc(N3CCOCC3)ccc2-n2nncc2C1`, the “activity change, negative = cytotoxic” value is 0.0564%.

With `O=C(O)/C=C/c1ccc2c(c1)OCO2`, the “activity change, negative = cytotoxic” value is -11.5%.

As to `O=C1C2CCN(CC2)C1(CO)CO`, the “activity change, negative = cytotoxic” value is 3.63%.

In the case of `CCCCn1c(O)c(C(CC)=NCc2ccco2)c(=O)[nH]c1=O`, the “activity change, negative = cytotoxic” value was -0.31%.

With `O=C1NCN(c2ccccc2)C12CCN(C(c1cccs1)c1nnnn1C1CCCCC1)CC2` (stereo not given), the “activity change, negative = cytotoxic” value is 0.0564%.

For `COc1cc(Cn2c(N)c(C(=O)NCc3ccco3)c3nc4ccccc4nc32)cc(OC)c1OC`, the Potency was 23.1 µM (active).

Take `C[C@H]1CN([C@@H](C)CO)C(=O)CCCn2nncc2CO[C@H]1CN(C)C(=O)Oc1cccc2ccccc12`: the “activity change, negative = cytotoxic” value is 0%.

For `CCOC(=O)c1c(N)n(Cc2ccccc2)c2nc3ccccc3nc12`, the “activity change, negative = cytotoxic” value is -11.6%.

Turning to `Cc1ccc(OC(=O)N(C)C[C@@H]2OCc3cnnn3CCCC(=O)N([C@H](C)CO)C[C@@H]2C)cc1`, the “activity change, negative = cytotoxic” value is 8.17%.

As to `Cn1cc(/C=C/c2nc3ccccc3c(=O)n2-c2ccccc2)c2ccccc21`, the “activity change, negative = cytotoxic” value is -7.08%.

Turning to `CCC(=NCCCO)c1c(O)n(-c2ccc(OC)cc2)c(=O)[nH]c1=O`, the “activity change, negative = cytotoxic” value was 0%.

Consider `C[C@]12CCC3C(CC[C@H]4C[C@@H](O)CC[C@]34C)C1C[C@@H](O)[C@H]2O` (stereo not given in full), for which the “activity change, negative = cytotoxic” value is -0.788%.

As for `c1cc2c(c(NC3=NCCCS3)c1)CCCC2`, the “activity change, negative = cytotoxic” value is -15.7%.

Take `CCC(C)(O)C(=O)OC1C(=O)OC2CC3C(C)=CC(=O)C(O)C3(C)C3C4(O)OCC23C1C(C)C4O` (stereo not given): the Potency is 0.291 µM (active).

Turning to `CC(=O)NCC1=C(c2ccc3ccccc3c2)C[C@@H]2CC[C@H]1N2Cc1ccco1`, the “activity change, negative = cytotoxic” value was 1.55%.

As for `COc1cccc(C(c2nnnn2-c2ccc3c(c2)OCCO3)N2CCC3(CC2)C(=O)NCN3c2ccccc2)c1OC` (stereo not given), the “activity change, negative = cytotoxic” value is -1.93%.

As to `Cc1nnc(NC(=O)c2cccn(Cc3cccc(F)c3)c2=O)s1`, the “activity change, negative = cytotoxic” value is 0.206%.

In the case of `O=c1c2ccccc2[nH]c(=S)n1-c1cccc(Cl)c1`, the “activity change, negative = cytotoxic” value was -23.5%.

For `COC(=O)C1=C(c2ccccc2)C[C@@H]2CC[C@H]1N2C(=O)NCc1ccco1`, the “activity change, negative = cytotoxic” value is -2.82%.

Turning to `CCOC(=O)[C@]12Cc3ccccc3[C@H]1N(C1CCCCC1)C(=O)c1cc(OC)ccc12`, the Potency is 4.61 µM (active).

Turning to `c1ccc(N2Cc3ccccc3-n3nncc3C2)nc1`, the “activity change, negative = cytotoxic” value was -7.89%.

Consider `CCOC(=O)CNC(=O)N1Cc2cc(N3CCCCC3)ccc2-n2nncc2C1`, for which the “activity change, negative = cytotoxic” value is -0.0736%.

Consider `O=c1[nH]c2ccccc2n1C1CCN(C(c2ccnc3ccccc23)c2nnnn2Cc2ccccc2)CC1` (stereo not given), for which the “activity change, negative = cytotoxic” value is -2.56%.

Consider `C[C@]12CCC3C(CC[C@H]4C[C@@H](O)CC[C@]34C)C1CC[C@@H]2O` (stereo not given in full), for which the “activity change, negative = cytotoxic” value is 22.6%.

For `CCCCCCCCCCCCn1ccc(=N)cc1`, the Potency is 1.3 µM (active).

As for `Cc1ccc(NC(=O)N(Cc2ccc3c(c2)OCO3)C2CCN(Cc3ccccc3)CC2)cc1F`, the “activity change, negative = cytotoxic” value is -5.54%.

In the case of `O=P(OC1=CCCCC1)(c1ccccc1)c1ccccc1`, the “activity change, negative = cytotoxic” value is 0%.

With `COC1C(O)C(C)OC(OC2CCC3(C=O)C(CCC4C3CCC3(C)C(C5=CC(=O)OC5)CCC43O)C2)C1O` (stereo not given), the Potency was 0.0058 µM (active).

On to `CC(C)CN1Cc2cc(N3CCCCC3)ccc2-n2nncc2C1`, for which the “activity change, negative = cytotoxic” value was 0.0564%.

Take `COC(=O)CN(CCCl)P1(=O)OCCCN1CCCl` (stereo not given): the “activity change, negative = cytotoxic” value was 23.9%.

Turning to `CCCCCCN=C(CC)c1c(O)n(CCCC)c(=O)[nH]c1=O`, the Potency is 18.4 µM (active).

Take `COc1ccc(NC(=O)N2Cc3ccccc3-n3nncc3C2)cc1`: the “activity change, negative = cytotoxic” value is 6.29%.

For `CCn1cc(CN2CCCC(C(=O)c3cccc(C(F)(F)F)c3)C2)cn1` (stereo not given), the “activity change, negative = cytotoxic” value is 0.0302%.

As for `COc1cc(C(=O)N2Cc3ccc(Br)cc3-n3nncc3C2)cc(OC)c1OC`, the “activity change, negative = cytotoxic” value is 0.0564%.

Take `O=C(O)c1cc[c]([Sb](=[O])([OH])[OH])cc1[N+](=O)[O-]`: the “activity change, negative = cytotoxic” value was 29%.
